In PubChem BioAssay (NCI):
Compounds without any hit were thinned out: in the full panel of roughly 79,000, 15% have a hit. A number with no mark means an inactive call. The source made the active and inactive calls. Cut-off read from the data, not from the text of the source: active = growth inhibition above about 70%; inactive = the rest.

Experiments:
[1] = NCI Yeast Anticancer Drug Screen. Data for the rad50 strain (AID 155);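 note: 0% = growth of vehicle-only cultures of the same strain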; settings: S. cerevisiae rad50 strain growth inhibition; at 50.0 µM; active compounds read high
Outline: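 Growth of the mutant yeast was measured after compound exposure and referenced to vehicle-treated cultures.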

[2] = NCI Yeast Anticancer Drug Screen. Data for the mec2-1 strain (AID 157); settings: S. cerevisiae mec2-1 strain, at 50.0 µM, active compounds read high
Outline: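 Vehicle-treated cultures served as reference for growth inhibition of compound-exposed mec2-1 yeast.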

[3] = NCI Yeast Anticancer Drug Screen. Data for the sgs1 mgt1 strain (AID 161);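 note: 0% = growth of cultures given vehicle only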; settings: S. cerevisiae sgs1 mgt1 strain, at 50.0 µM, active compounds read high
Outline: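 Read-out: growth inhibition vs vehicle controls. Cells: mutant yeast strain deficient in DNA damage repair.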

[4] = NCI Yeast Anticancer Drug Screen. Data for the cln2 rad14 strain (AID 165);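 note: 0% = growth equal to vehicle treated cultures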; settings: S. cerevisiae cln2 rad14 strain, at 50.0 µM, active compounds read high
Outline: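 Each compound was tested on cln2 rad14 yeast. Inhibition of growth was calculated against vehicle-exposed controls.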

[5] = NCI Yeast Anticancer Drug Screen. Data for the bub3 strain (AID 167); settings: S. cerevisiae bub3 mutant strain, at 50.0 µM, active compounds read high
Outline: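 Whole-cell yeast assay. The mutant strain was incubated with compounds, and growth inhibition was determined by comparison with vehicle-treated cells.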

[6] = NCI Yeast Anticancer Drug Screen. Data for the mlh1 rad18 strain (AID 175); settings: S. cerevisiae mlh1 rad18 strain growth inhibition; at 50.0 µM; active compounds read high
Outline: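 Vehicle-treated cultures served as the reference for growth inhibition in a yeast strain carrying DNA damage repair alterations exposed to each compound.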

| SMILES | growth inhibition [1] | growth inhibition [2] | growth inhibition [3] | growth inhibition [4] | growth inhibition [5] | growth inhibition [6] |
| --- | --- | --- | --- | --- | --- | --- |
| CCCCCCCCCCCCCCCCCCCCCCCCCCCCCCCCCCCCSC(=N)N | 8.25% | 0.45% | 3.8% | -7.05% | -0.25% | 12.8% |
| CN(C)Cc1c(CC(O)(c2ccccc2)c2ccccc2)ccc2ccccc12 | 10.8% | -4.75% | -12.2% | -0.55% | -1.2% | 5.6% |
| COC(=O)C1=C(C)NC(C)=C(C(=O)OC)C1c1cccc(NO)c1 | 9.6% | 16.4% | 47.4% | 24% | 43.3% | 2.85% |
| CCN(CC)CCC(=O)c1ccc(Oc2ccc(Cl)cc2)cc1 | 96.8% (active) | 83.8% (active) | 99% (active) | 80.2% (active) | 98.9% (active) | 99.2% (active) |
| CCCOC1OC(CS(=O)(=O)O)C(OC(C)=O)C(OC(C)=O)C1OC(C)=O (configuration not stated) | 3.25% | 3.1% | 8.4% | 18% | 2.4% | 5.95% |
| CN1CNc2nc(N)n(C)c(=O)c2C1 | 11.2% | -4.7% | 11.4% | 11.8% | -6.5% | 8.2% |
| CN(C)CCSCC(=O)N1c2ccccc2Sc2ccc(Cl)cc21 | -5.25% | -7.45% | -2.9% | 17.6% | 7.95% | -0.5% |
| COc1cccc(NC(=O)CSc2nnc(-c3ccc(NC(C)=O)cc3)o2)c1 | -29.2% | -15.5% | -15.3% | 6.15% | -25.4% | -16.9% |
| CCCN1C(=O)c2cc(=O)n(Cc3ccccc3)c(O)c2C1C (configuration not stated) | 6.95% | 33% | 4.7% | 8.4% | -9.45% | 13.8% |
| CCCCC1(CN(C)C)C(=O)N(C)C(=O)N(C2CCCCC2)C1=O (configuration not stated) | 9.15% | 10.2% | 1.4% | 21.9% | -4.2% | 9.6% |
| COc1cc(/C=C/C(=O)c2sc(-n3nc(-c4ccccc4)cc3-c3ccccc3)nc2C)ccc1O | 6% | -13.6% | -34.4% | 4.9% | 26.4% | -10% |
| COC(=O)CNC(=O)C1CSC(C)(C)N1C=O (configuration not stated) | -5.25% | -9.85% | 10.2% | 2.4% | 47.9% | -6.2% |
| CCC[CH2][Sn]([CH2]CCC)([O]C(=O)c1ccc(OC)c(OC)c1OC)[O][Sn]([CH2]CCC)([CH2]CCC)[O]C(=O)c1ccc(OC)c(OC)c1OC | 85.7% (active) | 85% (active) | 86.3% (active) | 85.2% (active) | 87.2% (active) | 86.3% (active) |
| CSC1=N/C(=C\c2ccc(C)cc2)C(=O)N1 | -35.5% | 0.3% | 20.2% | 0.85% | -6.35% | -10.5% |
| CC(=O)NC1=C/C(=C/COC(C)=O)OC1=O | 22.6% | -9.9% | 11.8% | -57% | 5.8% | 8.75% |
| OCC1OCOC1C1OCOC1CO (configuration not stated) | 0.55% | 4.35% | 3.95% | 2.9% | -2.55% | -3.45% |
| CCOC(=O)NC(=O)c1cn(CCCCCOC(=O)NCCCCCCNC(=O)OCCCCCn2cc(C(=O)NC(=O)OCC)c(=O)[nH]c2=O)c(=O)[nH]c1=O | 20.6% | 13.2% | 12.6% | 21.9% | 6.7% | 24.1% |
| CC(O)C(NC(=O)c1cnc(OCc2ccccc2)nc1N)C(=O)O (configuration not stated) | 3.65% | -15.7% | -11% | 0.85% | -9.8% | -3.35% |
| CNC(=O)c1ccccc1C | -1.15% | -6% | -6.9% | -33.3% | 6.55% | 0.35% |

| SMILES | growth inhibition [1] | growth inhibition [2] | growth inhibition [3] | growth inhibition [4] | growth inhibition [5] | growth inhibition [6] |
| --- | --- | --- | --- | --- | --- | --- |
| COC(=O)C(O)CC1=CC[C@@H]2CC=C[C@H]12 (some centres not stated) | 27.7% | 1.7% | 13.7% | 3.7% | 27.5% | -7.65% |
| COc1ccccc1Br | -3.55% | 0.85% | -2% | -15.3% | -32.1% | -4% |
| Cc1cccc(C(=O)N(C)C)c1 | -0.7% | 1.75% | -6.4% | -17.8% | 4% | 3.75% |
| Cc1ccc(N(CN2C(=O)CCC2=O)CS(=O)(=O)c2ccc(C)cc2)cc1 | -1.85% | -8.6% | -9.15% | 21.4% | -5.65% | 0.8% |
| CCOC(=O)C1C(=O)CC(O)(c2ccccc2)C(C(=O)OCC)C1c1ccc(OC)cc1 (configuration not stated) | -17.9% | -13.2% | -6.65% | -31.1% | 6.95% | -3.7% |
| CCCCC(C(=O)O)C1CCCCC1 (configuration not stated) | -12.3% | 17.4% | 23.4% | -11.9% | -12.2% | -1% |
| NNC(=O)/C(=C/c1ccc(Cl)cc1Cl)NC(=O)c1ccccc1 | 45% | 35.3% | 39.3% | 60.4% | 66.8% | 54.5% |
| COc1[nH]c2ccccc2c1C=O | 45.1% | 30.6% | 22.3% | 17.1% | 11% | 24.1% |
| COc1ccc(C(C)c2cc3c(cc2OC)OCO3)cc1 (configuration not stated) | 9.25% | -32.6% | 15.2% | 3.35% | 3% | 10.9% |
| CCCCCCC(/C=N/Nc1ccccn1)=C\c1ccccc1 | -5.05% | -0.95% | 2.55% | -7.6% | -4.1% | -21.9% |
| NCC(N)=O | -1.6% | -14.2% | -29% | -35% | -36.2% | 4.1% |
| O=C1c2ccccc2C(=O)c2c3c(cc([N+](=O)[O-])c21)OCO3 | -18.2% | 12.1% | 9.05% | 25.7% | -3% | -9.75% |
| OCC1(CO)CCC=CO1 | 3.8% | -7.8% | 2.5% | 10.7% | 1.05% | 5% |
| Nc1nc2c(nc(OCc3ccccc3)n2C2OC(CO)C(O)C2O)c(=O)[nH]1 (configuration not stated) | 23.5% | 10.8% | 2.65% | 8.95% | 0.5% | 16.1% |
| O=C(CO)C(O)C(O)C(O)CO (configuration not stated) | 1.65% | -9.75% | -7.45% | 8.75% | 19.9% | 0.95% |
| CCCCCC(CCCC)OC(=O)Nc1ccccc1 (configuration not stated) | -4.35% | 7.85% | 10% | -7% | -1.15% | 4.6% |
| CC(=O)OC1COC(n2c(=S)n(-c3ccccc3)c(=O)c3cc(Br)ccc32)C(OC(C)=O)C1OC(C)=O (configuration not stated) | 1.9% | -5.4% | 8.45% | 15.8% | -3.85% | -11.9% |
| COc1cc2c3cc1Oc1c(OC)c(OC)cc4c1C(Cc1ccc(O)c(c1)Oc1ccc(cc1)CC3N(C)CC2)CN(C)C4 (configuration not stated) | -17.6% | -37.9% | -3.6% | -17.4% | 3.35% | 25.1% |
